From PubChem
In the library only some 1% were active in any assay of this set; here they are far more common.
BLM inh – Bloom syndrome helicase (human) inhibition; recombinant BLM DNA unwinding, fluorescence dequenching; Potency, µM (doses to about 56.1 µM), without a hit: at the highest dose activity change, negative = inhibition, usual class: inhibitors; hit rate 0.2% among 350,000;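 also: plate controls were vehicle for no effect and no enzyme for full effect; nearly all actives have a fitted effect of over 35% in size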
L3MBTL1 block – inhibitors of human L3MBTL1. Q9Y468. AlphaScreen L3MBTL1–H3K9me1 peptide binding. Potency, µM (doses to about 57.1 µM), inactives show at the top dose activity, negative = inhibition, hits mostly inhibitors. hit rate 0.66% among 230,000; also: nearly all actives have a fitted effect of over 60% in size
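L3MBTL1 50 nM + b-AHA-H3(1-15)K9me1 75 nM, 30 min RT; compound added, 30 min RT; streptavidin donor/Ni-chelate acceptor beads 10 ug/mL each final, 30 min RT dark; AlphaScreen read.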
APE1 inh – APE1 (human) endonuclease inhibition. recombinant APE1, TAMRA/BHQ-2 abasic DNA cleavage fluorescence. Potency, µM (series often up to 65.8 µM), for the others: top-dose activity change, negative = inhibition, actives largely listed as inhibitors. hit rate 0.35% among 350,000;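 also: plate controls were vehicle for no effect and reference inhibitor for full effect; nearly all actives have a fitted effect of over 55% in size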
Target sequence (P27695 whole entry, looked up): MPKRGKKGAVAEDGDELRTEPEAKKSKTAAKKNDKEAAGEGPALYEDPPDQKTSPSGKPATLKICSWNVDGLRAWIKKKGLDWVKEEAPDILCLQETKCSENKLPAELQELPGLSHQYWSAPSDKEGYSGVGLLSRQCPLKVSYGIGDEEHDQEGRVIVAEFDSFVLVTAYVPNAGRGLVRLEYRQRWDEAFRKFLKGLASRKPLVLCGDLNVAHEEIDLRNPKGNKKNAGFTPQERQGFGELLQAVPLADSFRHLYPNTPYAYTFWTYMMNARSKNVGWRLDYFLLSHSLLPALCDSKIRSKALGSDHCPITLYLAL
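APE1 at 0.75 nM preincubated 15 min at room temperature with compound. Reaction then started with 50 nM double-stranded THF-abasic substrate labelled with TAMRA/BHQ-2, and 525/598 nm fluorescence read kinetically. Activity taken as third-minus-first read difference, normalized to DMSO and NSC13755 controls.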
WRN helicase inh – inhibitors of human WRN helicase; Q14191; WRN helicase unwinding, fluorescent forked duplex, kinetic; Potency, µM (top dose mostly 114 µM), inactives show at the highest dose activity change, negative = inhibition, actives largely listed as inhibitors; hit rate 0.46% among 360,000; AID 651768; also: nearly all actives have a fitted effect of over 55% in size
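WRN at 20 nM final was preincubated with compound for 15 min at room temperature; reaction started with 100 nM forked duplex oligonucleotide carrying fluorophore and quencher plus 2 mM ATP (final). Unwinding followed kinetically by red fluorescence (ex 525/em 598 nm).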
RECQ1 inh-1 – blocks DNA unwinding by human RECQ1. P46063. Potency, µM (series often up to 57.3 µM), for inactives: top-dose activity, negative = inhibition, most hits filed as inhibitors. RECQ1 DNA unwinding, red fluorescence kinetic read. hit rate 0.54% among 240,000;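 also: plate controls were vehicle for no effect and no enzyme for full effect; nearly all actives have a fitted effect of over 30% in size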
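50 nM RECQ1T1 preincubated 15 min with compound in Tris pH 8.0 buffer with MgCl2, DTT, Tween-20 and 2.5 ug/ml poly(dI-dC); started with 200 nM TAMRA/BHQ-2 forked duplex and 2 mM ATP. Unwinding read as fluorescence (525/598 nm), two reads 2 h apart.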
FEN1 inhibitor – inhibitors of human flap endonuclease 1; Potency, µM (highest dose often 114 µM), for inactives: at the top dose activity change, negative = inhibition, most hits filed as inhibitors; Recombinant FEN1 flap cleavage, fluorescence, 15 min; AID 588795; P39748; hit rate 0.35% among 390,000; also: nearly all actives have a fitted effect of over 65% in size
Target sequence (P39748 whole entry, looked up): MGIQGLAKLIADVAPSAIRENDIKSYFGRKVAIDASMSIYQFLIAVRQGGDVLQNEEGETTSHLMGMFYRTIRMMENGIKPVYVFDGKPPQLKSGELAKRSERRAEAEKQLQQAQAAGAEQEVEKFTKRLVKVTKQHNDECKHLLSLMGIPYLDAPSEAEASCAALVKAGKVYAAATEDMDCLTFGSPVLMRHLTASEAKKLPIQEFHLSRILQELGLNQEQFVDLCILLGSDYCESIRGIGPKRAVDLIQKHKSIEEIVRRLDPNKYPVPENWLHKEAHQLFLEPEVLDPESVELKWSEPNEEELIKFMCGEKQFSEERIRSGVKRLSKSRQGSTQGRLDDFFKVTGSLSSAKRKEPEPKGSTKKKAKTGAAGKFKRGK
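FEN1 at 10 nM preincubated with compounds 15 min at room temperature, then flap DNA substrate added at 50 nM final. Signal read at 0 and 15 min; concentration-response fitted with four-parameter Hill equation.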
RECQ1 inh conf – confirmation of human RECQ1 helicase inhibitors; hit rate 28% among 610; shares compounds with RECQ1 inh-1; RECQ1 helicase DNA unwinding, fluorescence; Potency, µM (series often up to 229 µM), for inactives: at the highest dose activity change, negative = inhibition, usual class: inhibitors; AID 2708; also: nearly all actives have a fitted effect of over 45% in size
ADP FP counter – counter-screen for RECQ1 inhibitors: ADP displacement | shares compounds with RECQ1 inh-1 | ADP fluorescence polarization displacement counterscreen | Potency, µM (top dose mostly 228 µM), inactives show top-dose activity change, negative = inhibition, usual class: inhibitors | hit rate 27% among 530; also: nearly all actives have a fitted effect of over 45% in size
RECQ1 inh-2 – blocks human RECQ1 DNA unwinding; AID 504841; hit rate 15% among 1,100; shares compounds with RECQ1 inh-1; Potency, µM (titrated, usually from 119 µM), for the others: at the top dose activity, negative = inhibition, usual class: inhibitors; recombinant RECQ1 DNA unwinding, red fluorescence; also: nearly all actives have a fitted effect of over 50% in size
The depositor's hits bear a star; i = inactive; ? = inconclusive; · = not tested or not shown; [ ] = another dose, or the depositor's remark. Calls follow the shape of the dose curve; as a rule, active = well fitted curve in the direction sought with a large enough effect; inconclusive = small, poorly fitted or top-dose-only effect, or another doubt; inactive = no such curve, though single readings can be large; an effect the other way counts as inactive or inconclusive. Unless noted, % is scaled to controls: 0 for no effect and ±100 for the full control effect; potency is read from the fitted curve at half-maximal effect.

SMILES	BLM inh	L3MBTL1 block	APE1 inh	WRN helicase inh	RECQ1 inh-1	FEN1 inhibitor	RECQ1 inh-2	others
C=CCC1(CC=C)CCCN1Cc1nc(COc2ccccc2)no1	-7.2%	15.7%	-6.0%	-9.4%	39.8µM*	1.2%	-9.7%
NS(=O)(=O)c1ccc(CCNC(=O)CSc2nc3ccsc3c(=O)n2CCCCCC(=O)O)cc1	-8.2%	·	13.3%	-7.6%	-1.4%	11.9%	·	RECQ1 inh conf=13.8%;ADP FP counter=-7.6%
CCOc1ccc(NC(=O)CC2C(=O)OCCN2CC)cc1 (stereo not given)	1.8%	·	·	·	·	-8.7%	·
O=C(O)CCN1C(=O)/C(=C/c2cn(-c3ccccc3)nc2-c2cccs2)SC1=S	-5.8%	-0.3%	-2.3%	-22.5%[11.6 µM]	9.1%	?	·
COc1cc(CN2C[C@@H](CO)O[C@@H](n3cnc4c(N(C)C(C)C)ncnc43)C2)cc(OC)c1OC	·	·	·	6.4%	·	·	·
N#C/C(=C\c1c[nH]c2ccccc12)C(=O)NC1CC1	0.4%	-0.7%	6.9%	-17.2%	·	-4.0%	·
CCOc1ccccc1NC(=O)CC(c1ccc(F)cc1)N1Cc2ccccc2C1=O (stereo not given)	-3.9%	·	·	·	·	4.1%	·
CCOC(=O)C1CN(S(=O)(=O)c2cccc(C(F)(F)F)c2)c2cc(CC(=O)OC)ccc2O1 (stereo not given)	-10.7%	4.4%	4.7%	-8.1%	39.8µM*	-5.1%	-10.1%
Cc1cc2c(=O)n(Cc3ccco3)c(SCC(=O)c3ccc(Cl)s3)nc2s1	-8.3%	2.7%	-5.6%	-22.4%	?	-21.7%	-11.1%
Nc1ccc(N2CCN(c3ncc(C(F)(F)F)cc3Cl)CC2)c(C(F)(F)F)c1	-20.5%	·	·	·	·	?	·
Cc1ccc(-n2ccnc(NCCc3ccc(S(N)(=O)=O)cc3)c2=O)c(C)c1	-0.7%	·	·	·	·	21.1%	·
Cc1ccc(N)c(Cl)c1	-2.8%	·	-0.3%	·	-10.7%	·	·
COc1ccc(CNC(=O)C2CCC(=O)N(C3CCCCCC3)C2)c(OC)c1 (stereo not given)	·	·	·	2.9%	·	·	·
O=c1c2ccccc2nc2sc(Nc3cccc(Cl)c3)nn12	·	7.3%	-29.3%	·	·	16.5%	·
O=C(CCn1nnc2ccccc2c1=O)NCC1CCC(C(=O)O)CC1 (stereo not given)	-0.1%	-1.3%	?	11.7%	-5.1%	-3.2%	·	RECQ1 inh conf=9.4%;ADP FP counter=0.1%
COc1ccc(N2C(=O)C3CC(C)=C(C)CC3C2=O)c(OC)c1 (stereo not given)	-4.3%	·	3.2%	1.8%	-1.8%	0.3%	·
COc1ccc2c(c1)c(=O)c(C(=O)c1ccc(F)cc1)cn2CC(=O)Nc1ccc(F)cc1	-2.9%	-1.1%	-8.3%	-5.5%	i	-14.7%	·
Cc1[nH][nH]c(=O)c1C(c1ccc(-c2ccc(C(=O)O)cc2)o1)c1c(C)[nH][nH]c1=O	-3.5%	?	?	?	11.2µM*	-21.2%	-8.2%	RECQ1 inh conf=-3.4%[114 µM]
C=CCN1C(=O)/C(=C\C(C)=C\c2ccccc2)SC1=S	-1.6%	1.2%[2.29 µM]	-6.7%	8.0%	·	-7.0%	·
O=C(O)/C(=C\c1ccccc1Cl)c1ccc(S(=O)(=O)N2CCCCC2)s1	-15.5%	-11.1%	23.9%	-13.9%[57.1 µM]	3.0%	-4.7%	·	RECQ1 inh conf=126µM*;ADP FP counter=-9.4%
OC(c1ccc(F)cc1)c1nc(-c2cncnc2)cs1 (stereo not given)	·	·	·	6.5%	·	·	·
Cc1nc(NC2CCCCC2)c2nc(-c3ccccc3)n(CC3CCN(C)CC3)c2n1	4.1%	·	-6.2%	·	-2.4%	·	·
Cc1ccc(CNC(=O)CNC(=O)c2ccco2)cc1	-3.7%	·	3.2%	8.3%	·	-1.4%	·
Cc1ccc2sc(C)[n+](CCCS(=O)(=O)[O-])c2c1	-4.3%	·	-2.9%	?	3.55µM*	-1.9%	·	RECQ1 inh conf=9.4%[114 µM];ADP FP counter=8.0%[91.9 µM]
CCOC(=O)c1ccc(N2C(=O)c3n[nH]c(-c4ccco4)c3C2c2ccc([N+](=O)[O-])cc2)cc1 (stereo not given)	-10.5%	-30.9%	-10.0%	-4.2%	?	1.4%	-18.6%
SMILES	BLM inh	L3MBTL1 block	APE1 inh	WRN helicase inh	RECQ1 inh-1	FEN1 inhibitor	RECQ1 inh-2	others
CC1(c2ccccc2)OC(C(=O)O)=CC1=O (stereo not given)	·	·	3.6%	·	·	·	·
C[C@H](CO)N1C[C@H](C)[C@@H](CN(C)S(=O)(=O)c2ccc(C#N)cc2)OCc2cn(nn2)CCCC1=O	·	·	·	5.6%	·	·	·
CC(C)(C)n1ncc2c(=O)n(Cc3ccccc3-c3ccccc3)cnc21	·	·	-1.3%	·	·	0.1%	·
COC/C=C/C1=CC2=CC(=O)C(C)(OC(=O)C3CCCC3)C(=O)C2=CO1 (stereo not given)	3.3%	·	?	79.4µM*	?	39.8µM*	?
CC(C)(C)c1ccc(C(=O)NC2=NC(c3cccc(F)c3)CC(=O)N2)cc1 (stereo not given)	-2.2%	·	·	·	·	3.3%	·
O=C1C(=Cc2ccc(Br)o2)C(=O)c2ccccc21	-2.4%	3.16µM*	8.91µM*	8.91µM*	8.91µM*	14.1µM*	·	RECQ1 inh conf=?
C#CCN1C(=O)S/C(=C/C=C/c2ccc(N(C)C)cc2)C1=O	?	?	?	35.5µM*	25.1µM*	?	17.8µM*
CC(C)(C)NC(=O)C1c2ccccc2OCC(=O)N1Cc1ccccn1 (stereo not given)	·	·	·	-1.8%	·	·	·
CC(C)C[C@H]1CN(CCCC[C@@H]2CNC(=O)C(=O)N2CCc2ccccc2)C(=O)C(=O)N1CCc1ccccc1	·	·	·	1.6%	·	·	·
COc1ccc(C(=O)NCCCN2CCOCC2)cc1S(=O)(=O)N1CCCc2ccccc21	-5.7%	·	18.3%	9.8%	39.8µM*	4.4%	0.3%
CNc1ccc(Br)cc(C(=O)/C=C/c2ccc(OC)cc2)c1=O	?	-16.3%	?	-7.8%[11.6 µM]	?	3.8%	-12.8%
O=C(/C=C/c1ccc(Br)o1)NC(c1ccccc1)c1ccccc1	-2.6%	-10.1%	6.8%	-11.7%	-10.3%	?	·
O=C(Cn1ncc(Cl)c(Cl)c1=O)N1CCN(Cc2ccccc2)CC1	-18.3%	-27.1%	8.5%	-10.4%	31.6µM*	20.1%	-14.2%
